# Results reported in PubChem BioAssay (EPA / NIEHS).
# Results filed as inconclusive are left out. The source made the active and inactive calls. Rule for the calls: active = hit-call score of the fitted dose curve at least 0.9, where 1 is the maximum; inconclusive = response in the unintended direction; inactive = score below 0.9.
# How the values were obtained:
# [1] = target: Retinoic acid receptor alpha (Homo sapiens) (UniProt P10276); assay: ATG_RARa_TRANS: Attagene TRANS-FACTORIAL HepG2 Assay for human Retinoic Acid Receptor alpha (RARa) (AID 2283005)
# Sequence of Retinoic acid receptor alpha (Homo sapiens) (P10276 whole entry, looked up, the tested form may be a part): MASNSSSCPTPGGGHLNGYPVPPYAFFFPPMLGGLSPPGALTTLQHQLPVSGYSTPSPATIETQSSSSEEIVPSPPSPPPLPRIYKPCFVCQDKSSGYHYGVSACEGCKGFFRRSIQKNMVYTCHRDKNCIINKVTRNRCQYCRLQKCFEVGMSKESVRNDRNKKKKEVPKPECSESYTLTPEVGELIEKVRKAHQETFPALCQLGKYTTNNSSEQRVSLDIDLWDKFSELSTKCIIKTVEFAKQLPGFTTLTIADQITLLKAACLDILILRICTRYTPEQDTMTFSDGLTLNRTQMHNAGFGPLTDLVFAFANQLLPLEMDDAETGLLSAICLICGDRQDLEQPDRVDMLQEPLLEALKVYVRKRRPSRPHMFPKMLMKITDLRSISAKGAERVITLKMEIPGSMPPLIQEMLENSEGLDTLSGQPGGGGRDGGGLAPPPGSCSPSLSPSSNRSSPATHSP
# Summary of the method: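 HepG2 cells transiently transfected with multiple reporter units expressing chimeric RARα-GAL4 fusion, with GAL4-UAS-driven reporters. After 24 h compound exposure, reporter mRNA induction quantified by RT-PCR and capillary electrophoresis with fluorescent labeling; gain-of-signal fitted relative to DMSO control.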
# [2] = target: Peroxisome proliferator-activated receptor gamma (Homo sapiens) (UniProt P37231); assay: ATG_PPARg_TRANS: Attagene TRANS-FACTORIAL HepG2 Assay for human Peroxisome Proliferator-activated Receptor-gamma (PPARg) (AID 2283007)
# Sequence of Peroxisome proliferator-activated receptor gamma (Homo sapiens) (P37231 whole entry, looked up, the tested form may be a part): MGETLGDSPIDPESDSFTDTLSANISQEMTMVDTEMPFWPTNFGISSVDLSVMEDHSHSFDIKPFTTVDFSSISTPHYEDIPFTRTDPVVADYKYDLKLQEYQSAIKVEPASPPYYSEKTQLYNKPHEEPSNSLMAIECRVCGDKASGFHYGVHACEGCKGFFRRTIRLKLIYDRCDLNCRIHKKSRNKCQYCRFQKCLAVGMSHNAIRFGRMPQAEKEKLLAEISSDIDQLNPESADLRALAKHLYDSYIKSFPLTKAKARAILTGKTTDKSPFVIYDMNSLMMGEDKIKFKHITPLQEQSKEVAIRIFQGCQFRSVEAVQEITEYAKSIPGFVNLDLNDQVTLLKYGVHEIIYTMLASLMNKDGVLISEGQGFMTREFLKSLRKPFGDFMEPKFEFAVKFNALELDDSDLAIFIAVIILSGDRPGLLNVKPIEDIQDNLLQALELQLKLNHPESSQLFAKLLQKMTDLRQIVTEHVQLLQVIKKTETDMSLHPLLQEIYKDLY
# Summary of the method: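 HepG2 cells are transiently transfected with GAL4-UAS reporter units driven by chimeric NR-Gal4 fusions and dosed for 24 h. Reporter mRNA is quantified by RT-PCR, 6-FAM labelling, HpaI digestion and capillary electrophoresis. Induction is scored against DMSO.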
# [3] = target: human Retinoic Acid Receptor gamma (RARg), RARG (gene 5916) (UniProt P13631); assay: ATG_RARg_TRANS: Attagene TRANS-FACTORIAL HepG2 Assay for human Retinoic Acid Receptor gamma (RARg) (AID 2283009)
# Sequence of human Retinoic Acid Receptor gamma (RARg), RARG (gene 5916) (P13631 whole entry, looked up, the tested form may be a part): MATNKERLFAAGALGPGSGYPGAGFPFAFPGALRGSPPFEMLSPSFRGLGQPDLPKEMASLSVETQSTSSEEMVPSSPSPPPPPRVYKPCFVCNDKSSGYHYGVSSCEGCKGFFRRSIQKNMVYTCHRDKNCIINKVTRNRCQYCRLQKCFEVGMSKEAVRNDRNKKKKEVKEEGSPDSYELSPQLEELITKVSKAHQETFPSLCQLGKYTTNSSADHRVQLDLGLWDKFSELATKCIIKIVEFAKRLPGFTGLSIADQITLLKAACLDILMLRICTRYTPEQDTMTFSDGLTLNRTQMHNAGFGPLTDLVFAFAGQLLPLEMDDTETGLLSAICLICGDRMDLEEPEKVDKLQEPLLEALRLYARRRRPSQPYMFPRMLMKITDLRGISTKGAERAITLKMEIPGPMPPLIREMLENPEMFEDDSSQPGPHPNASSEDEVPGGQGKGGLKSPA
# Summary of the method: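 Transactivation of exogenous RARg-Gal4 fusion measured as reporter transcript induction after 24 h in transfected HepG2 cells. RNA reverse-transcribed, amplified, fluorescently labeled and resolved by capillary electrophoresis; increase relative to DMSO.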
# [4] = target: human Retinoid X Receptor beta (RXRb), RXRB (gene 6257) (UniProt P28702); assay: ATG_RXRb_TRANS: Attagene TRANS-FACTORIAL HepG2 Assay for human Retinoid X Receptor beta (RXRb) (AID 2283013)
# Sequence of human Retinoid X Receptor beta (RXRb), RXRB (gene 6257) (P28702 whole entry, looked up, the tested form may be a part): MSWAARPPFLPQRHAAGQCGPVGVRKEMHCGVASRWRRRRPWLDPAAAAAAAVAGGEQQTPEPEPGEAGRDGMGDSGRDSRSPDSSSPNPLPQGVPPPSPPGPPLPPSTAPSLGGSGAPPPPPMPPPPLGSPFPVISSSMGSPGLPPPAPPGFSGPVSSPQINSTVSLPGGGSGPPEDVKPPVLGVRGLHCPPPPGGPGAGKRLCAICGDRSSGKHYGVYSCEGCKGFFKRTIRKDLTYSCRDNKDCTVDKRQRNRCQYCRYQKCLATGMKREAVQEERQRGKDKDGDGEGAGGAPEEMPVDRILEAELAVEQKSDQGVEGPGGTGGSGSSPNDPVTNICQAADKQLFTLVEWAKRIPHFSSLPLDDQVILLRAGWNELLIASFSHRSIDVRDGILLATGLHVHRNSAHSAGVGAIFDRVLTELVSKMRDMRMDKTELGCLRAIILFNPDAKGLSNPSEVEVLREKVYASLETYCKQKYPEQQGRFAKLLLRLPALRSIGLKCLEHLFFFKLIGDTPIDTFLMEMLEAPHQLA
# Summary of the method: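 Readout is reporter transcript induction after 24 h dosing. It is measured by RT-PCR of total RNA followed by fluorescent capillary electrophoresis. HepG2 liver cells carry transfected multiple reporter units driven by an exogenous RXRb-Gal4 fusion; activity is relative to DMSO.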
# [5] = target: Nuclear receptor subfamily 1 group I member 2 (Homo sapiens) (UniProt O75469); assay: ATG_PXR_TRANS: Attagene TRANS-FACTORIAL HepG2 Assay for human Pregnane X Receptor (PXR) (AID 2283008)
# Sequence of Nuclear receptor subfamily 1 group I member 2 (Homo sapiens) (O75469 whole entry, looked up, the tested form may be a part): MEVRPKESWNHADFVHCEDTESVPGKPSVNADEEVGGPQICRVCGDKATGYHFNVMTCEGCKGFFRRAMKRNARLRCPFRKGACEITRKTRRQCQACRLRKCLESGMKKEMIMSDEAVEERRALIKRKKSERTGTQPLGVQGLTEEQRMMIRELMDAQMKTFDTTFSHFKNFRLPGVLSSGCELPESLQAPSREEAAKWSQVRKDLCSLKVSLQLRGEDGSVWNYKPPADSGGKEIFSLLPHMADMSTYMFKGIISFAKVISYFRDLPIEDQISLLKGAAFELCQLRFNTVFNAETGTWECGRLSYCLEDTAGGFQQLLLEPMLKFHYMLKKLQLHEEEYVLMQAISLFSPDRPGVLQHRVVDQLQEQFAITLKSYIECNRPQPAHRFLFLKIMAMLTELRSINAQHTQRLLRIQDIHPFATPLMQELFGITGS
# Summary of the method: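 Multiplexed TRANS reporter panel in HepG2; this component tracks PXR-Gal4-driven reporter mRNA after 24 h dosing, measured by RT-PCR with capillary electrophoresis fluorescence, fitted against DMSO.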
# [6] = target: human Thyroid Receptor alpha (THRa1), THRA (gene 7067) (UniProt P10827); assay: ATG_THRa1_TRANS: Attagene TRANS-FACTORIAL HepG2 Assay for human Thyroid Receptor alpha (THRa1) (AID 2283014)
# Sequence of human Thyroid Receptor alpha (THRa1), THRA (gene 7067) (P10827 whole entry, looked up, the tested form may be a part): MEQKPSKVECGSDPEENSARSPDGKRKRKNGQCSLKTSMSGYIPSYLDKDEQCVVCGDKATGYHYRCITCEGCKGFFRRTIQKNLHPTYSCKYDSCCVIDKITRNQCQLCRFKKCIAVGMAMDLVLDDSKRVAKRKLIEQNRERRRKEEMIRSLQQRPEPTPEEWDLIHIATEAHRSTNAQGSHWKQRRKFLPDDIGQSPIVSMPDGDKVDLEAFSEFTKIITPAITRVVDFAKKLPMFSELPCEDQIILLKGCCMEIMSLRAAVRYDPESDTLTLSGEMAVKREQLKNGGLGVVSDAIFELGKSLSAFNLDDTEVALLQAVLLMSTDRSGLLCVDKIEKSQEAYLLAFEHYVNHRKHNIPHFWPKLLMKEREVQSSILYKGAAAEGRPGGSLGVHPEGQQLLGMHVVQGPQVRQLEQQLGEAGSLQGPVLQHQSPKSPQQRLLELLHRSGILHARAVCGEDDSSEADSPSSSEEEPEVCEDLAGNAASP
# Summary of the method: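 Transcripts from GAL4-UAS-driven reporters, measured after 24 h compound exposure by RT-PCR plus capillary electrophoresis of 6-FAM-labeled fragments, were fitted for gain of signal relative to DMSO. Cells: transiently transfected HepG2 expressing NR-Gal4 chimeras.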
# [7] = target: human RAR-related Orphan Receptor gamma (RORg), RORC (gene 6097) (UniProt P51449); assay: ATG_RORg_TRANS: Attagene TRANS-FACTORIAL HepG2 Assay for human RAR-related Orphan Receptor gamma (RORg) (AID 2283011)
# Sequence of human RAR-related Orphan Receptor gamma (RORg), RORC (gene 6097) (P51449 whole entry, looked up, the tested form may be a part): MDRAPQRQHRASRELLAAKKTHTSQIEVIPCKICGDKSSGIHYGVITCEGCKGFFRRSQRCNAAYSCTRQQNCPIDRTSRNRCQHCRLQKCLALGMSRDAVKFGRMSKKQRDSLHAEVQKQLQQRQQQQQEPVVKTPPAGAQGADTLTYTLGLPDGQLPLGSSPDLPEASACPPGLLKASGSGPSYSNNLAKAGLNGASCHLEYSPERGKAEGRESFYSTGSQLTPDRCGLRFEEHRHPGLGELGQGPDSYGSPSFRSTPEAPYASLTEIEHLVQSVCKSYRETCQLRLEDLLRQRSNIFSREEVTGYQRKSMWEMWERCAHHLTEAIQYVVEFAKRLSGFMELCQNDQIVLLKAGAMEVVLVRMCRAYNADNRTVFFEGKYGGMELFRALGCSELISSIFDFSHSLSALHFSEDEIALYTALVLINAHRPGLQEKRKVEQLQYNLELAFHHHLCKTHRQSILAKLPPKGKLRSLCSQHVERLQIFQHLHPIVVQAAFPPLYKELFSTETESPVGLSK
# Summary of the method: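 Reporter transcripts from a transfected RORg-GAL4 chimera in HepG2 cells were quantified 24 h after dosing by RT-PCR, 6-FAM labelling, HpaI digestion and capillary electrophoresis; increases over DMSO baseline were fitted.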
# [8] = target: human Retinoic Acid Receptor beta (RARb), RARB (gene 5915) (UniProt P10826); assay: ATG_RARb_TRANS: Attagene TRANS-FACTORIAL HepG2 Assay for human Retinoic Acid Receptor beta (AID 2283004)
# Sequence of human Retinoic Acid Receptor beta (RARb), RARB (gene 5915) (P10826 whole entry, looked up, the tested form may be a part): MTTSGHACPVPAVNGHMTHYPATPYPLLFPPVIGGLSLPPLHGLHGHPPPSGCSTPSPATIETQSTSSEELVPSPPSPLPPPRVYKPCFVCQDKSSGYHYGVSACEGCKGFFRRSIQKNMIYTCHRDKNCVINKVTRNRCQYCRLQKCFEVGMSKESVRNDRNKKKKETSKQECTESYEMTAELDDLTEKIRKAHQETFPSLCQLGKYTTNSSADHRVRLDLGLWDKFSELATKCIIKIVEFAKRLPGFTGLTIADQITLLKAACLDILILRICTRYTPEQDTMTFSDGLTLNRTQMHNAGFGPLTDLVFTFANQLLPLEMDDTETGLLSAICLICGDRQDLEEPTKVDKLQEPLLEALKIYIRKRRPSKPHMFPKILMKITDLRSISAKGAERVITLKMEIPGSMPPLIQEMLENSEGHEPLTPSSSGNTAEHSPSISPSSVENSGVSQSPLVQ
# Summary of the method: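 Induction of reporter mRNA from a chimeric RARb-Gal4 construct was measured by RT-PCR, FAM labelling, HpaI digestion and capillary electrophoresis. Measurements followed 24 h compound treatment of transiently transfected human HepG2 liver cells, with DMSO as baseline.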
# [9] = target: Retinoic acid receptor RXR-alpha (Homo sapiens) (UniProt P19793); assay: ATG_RXRa_TRANS: Attagene TRANS-FACTORIAL HepG2 Assay for human Retinoid X Receptor alpha (RXRa) (AID 2283012)
# Sequence of Retinoic acid receptor RXR-alpha (Homo sapiens) (P19793 whole entry, looked up, the tested form may be a part): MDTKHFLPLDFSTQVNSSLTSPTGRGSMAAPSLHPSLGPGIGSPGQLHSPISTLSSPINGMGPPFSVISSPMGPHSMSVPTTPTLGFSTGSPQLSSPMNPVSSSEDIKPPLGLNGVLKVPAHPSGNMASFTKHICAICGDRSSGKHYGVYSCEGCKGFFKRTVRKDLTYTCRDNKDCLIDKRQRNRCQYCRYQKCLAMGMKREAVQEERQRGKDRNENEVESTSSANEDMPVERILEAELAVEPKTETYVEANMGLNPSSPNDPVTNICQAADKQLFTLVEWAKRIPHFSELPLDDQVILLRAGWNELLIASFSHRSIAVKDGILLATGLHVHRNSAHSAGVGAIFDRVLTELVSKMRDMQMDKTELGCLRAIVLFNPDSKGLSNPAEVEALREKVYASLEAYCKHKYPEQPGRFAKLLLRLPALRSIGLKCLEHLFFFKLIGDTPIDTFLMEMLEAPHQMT
# Summary of the method: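 TRANS format reporting activity of exogenous RXRa-Gal4 chimera in transiently transfected HepG2, 24 h exposure. Reporter transcripts quantified by RT-PCR with capillary electrophoresis, with gain of signal scored relative to DMSO.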
# [10] = target: human RAR-related Orphan Receptor beta (RORb), RORB (gene 6096) (UniProt Q92753); assay: ATG_RORb_TRANS: Attagene TRANS-FACTORIAL HepG2 Assay for human RAR-related Orphan Receptor beta (RORb) (AID 2283010)
# Sequence of human RAR-related Orphan Receptor beta (RORb), RORB (gene 6096) (Q92753 whole entry, looked up, the tested form may be a part): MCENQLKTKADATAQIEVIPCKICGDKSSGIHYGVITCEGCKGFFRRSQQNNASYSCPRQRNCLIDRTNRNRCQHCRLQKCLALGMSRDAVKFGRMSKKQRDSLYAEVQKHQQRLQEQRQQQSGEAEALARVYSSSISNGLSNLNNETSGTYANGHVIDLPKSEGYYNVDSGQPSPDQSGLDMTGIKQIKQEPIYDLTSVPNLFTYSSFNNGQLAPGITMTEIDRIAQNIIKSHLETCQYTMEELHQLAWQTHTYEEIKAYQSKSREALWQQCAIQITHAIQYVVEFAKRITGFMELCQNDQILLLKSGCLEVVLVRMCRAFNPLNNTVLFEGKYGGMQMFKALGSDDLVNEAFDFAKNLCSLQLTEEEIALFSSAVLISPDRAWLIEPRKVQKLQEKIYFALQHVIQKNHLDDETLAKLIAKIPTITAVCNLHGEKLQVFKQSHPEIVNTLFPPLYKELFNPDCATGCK
# Summary of the method: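 Read-out is reporter mRNA induction, quantified by RT-PCR with fluorescent capillary electrophoresis, 24 h post-dose in transiently transfected HepG2 expressing exogenous NR-Gal4 chimera. Activity fitted upward versus DMSO.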
compound,measurement,setting,value
CCc1cccc(CC)c1,outcome,[1],inactive
same,outcome,[2],inactive
same,outcome,[3],inactive
same,outcome,[4],inactive
O=C(Oc1ccccc1)c1ccccc1O,outcome,[2],inactive
same,outcome,[5],inactive
same,outcome,[4],inactive
same,outcome,[6],inactive
C[Si](C)(C)N[Si](C)(C)C,outcome,[7],inactive
same,outcome,[4],inactive
same,outcome,[6],inactive
CO[Si](C)(C)OC,outcome,[8],inactive
same,outcome,[2],inactive
same,outcome,[5],inactive
same,outcome,[6],inactive
CCCCCCOc1ccc(N)cc1,outcome,[2],inactive
same,outcome,[5],inactive
CCCC(CC)c1ccccc1 (stereo not drawn),outcome,[2],inactive
same,outcome,[5],inactive
same,outcome,[3],inactive
same,outcome,[7],inactive
same,outcome,[9],inactive
same,AC50,[4],66.4 µM (active)
same,outcome,[6],inactive
N=C1C=CC(=C(c2ccc(N)cc2)c2ccc(N)cc2)C=C1,AC50,[2],31.9 µM (active)
same,outcome,[5],inactive
same,outcome,[3],inactive
same,outcome,[10],inactive
same,outcome,[7],inactive
same,outcome,[9],inactive
CCCCCCCCCCCCCc1ccccc1,outcome,[2],inactive
same,outcome,[5],inactive
same,outcome,[10],inactive
same,outcome,[7],inactive
same,outcome,[4],inactive
same,outcome,[6],inactive
CC(=O)OC(C)c1ccccc1 (stereo not drawn),outcome,[8],inactive
same,outcome,[7],inactive
same,outcome,[9],inactive
same,outcome,[6],inactive
Cc1c(Cl)cccc1Cl,outcome,[10],inactive
same,outcome,[9],inactive
same,outcome,[6],inactive
CC1CCC(=O)C1=O (stereo not drawn),outcome,[8],inactive
same,outcome,[2],inactive
same,AC50,[4],59.8 µM (active)
CC1(C)[C@@H]2CC[C@@]1(C)C(=O)C2,outcome,[1],inactive
same,outcome,[5],inactive
same,outcome,[3],inactive
same,outcome,[9],inactive
same,outcome,[6],inactive
O=C(Cl)c1ccc(C(=O)Cl)cc1,outcome,[8],inactive
same,outcome,[5],inactive
same,outcome,[3],inactive
same,outcome,[10],inactive
same,outcome,[6],inactive
CCCCCOC(=O)CCCCC,outcome,[6],inactive
COCC(=O)O,outcome,[1],inactive
same,outcome,[2],inactive
same,outcome,[7],inactive
same,outcome,[9],inactive
same,outcome,[6],inactive
CC(C)(C)N,outcome,[2],inactive
same,outcome,[10],inactive
same,outcome,[7],inactive
same,outcome,[9],inactive
same,outcome,[4],inactive
CCCCCCCCCC(C)=O,outcome,[2],inactive
same,outcome,[9],inactive
same,outcome,[4],inactive
same,outcome,[6],inactive
CC(=O)/C=C/C1C(C)=CCCC1(C)C (stereo not drawn),AC50,[2],42.1 µM (active)
same,AC50,[5],2.79 µM (active)
same,outcome,[7],inactive
same,outcome,[9],inactive
same,AC50,[4],31.3 µM (active)
same,outcome,[6],inactive
CC1=CCC(C(C)C)C=C1 (stereo not drawn),outcome,[2],inactive
same,AC50,[5],7.16 µM (active)
same,outcome,[4],inactive
CC(C)c1ccc(O)c(C(C)C)c1,outcome,[8],inactive
same,outcome,[2],inactive
same,AC50,[5],6.58 µM (active)
same,outcome,[3],inactive
same,AC50,[9],54.6 µM (active)
same,AC50,[4],9.23 µM (active)
CCCCCCO,outcome,[2],inactive
same,outcome,[5],inactive
same,outcome,[4],inactive
C=C1C[C@H]2[C@@H]3C=C(C)C4=CC(=O)CC[C@]4(C)[C@H]3CC[C@]2(C)[C@@]1(OC(C)=O)C(C)=O,outcome,[5],inactive
same,outcome,[9],inactive
CCCCc1ccc(Cl)cc1,outcome,[2],inactive
same,outcome,[5],inactive
same,outcome,[9],inactive
same,outcome,[4],inactive
CCCCOCC(C)O (stereo not drawn),outcome,[2],inactive
same,outcome,[5],inactive
same,outcome,[3],inactive
same,outcome,[9],inactive
same,outcome,[4],inactive
same,outcome,[6],inactive
NNS(=O)(=O)c1ccc(Oc2ccc(S(=O)(=O)NN)cc2)cc1,outcome,[2],inactive
same,outcome,[5],inactive
same,outcome,[10],inactive
CC(C)(c1ccccc1)c1ccc(Nc2ccc(C(C)(C)c3ccccc3)cc2)cc1,outcome,[2],inactive
same,outcome,[10],inactive
same,outcome,[4],inactive
Cc1cc(C)n(CO)n1,outcome,[8],inactive
same,outcome,[2],inactive
same,outcome,[7],inactive
same,outcome,[4],inactive
CC(=O)CC(=O)Nc1ccccc1C,outcome,[3],inactive
same,outcome,[10],inactive
same,outcome,[4],inactive
CCCCNS(=O)(=O)c1ccccc1,outcome,[2],inactive
same,outcome,[5],inactive
same,outcome,[7],inactive
same,outcome,[6],inactive
CN1CCN(C)CC1,outcome,[7],inactive
same,outcome,[9],inactive
same,outcome,[6],inactive
Nc1ncnc2nc[nH]c12,outcome,[7],inactive
same,outcome,[6],inactive
CCCCCC(=O)OCC,outcome,[10],inactive
same,outcome,[9],inactive
same,outcome,[4],inactive
Cn1ccnc1,outcome,[1],inactive
same,outcome,[9],inactive
same,outcome,[4],inactive
same,outcome,[6],inactive
CCN1CCCC1=O,outcome,[2],inactive
same,outcome,[9],inactive
same,outcome,[6],inactive
